Drawing on PubChem BioAssay (NCI), this text covers growth inhibition for 14 compounds.

The panel holds about 79,000 compounds, 15% with a hit somewhere; the sample as a whole holds those more often. A number with no mark means an inactive call. The source made the active and inactive calls. Rule as the data show it: active = growth inhibition above about 70%; inactive = the rest.

This test in a line: NCI Yeast Anticancer Drug Screen. Data for the cln2 rad14 strain (AID 165).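 Also: 0% = growth equal to vehicle treated cultures.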 Conditions: S. cerevisiae cln2 rad14 strain, active compounds read high. The method, then: Growth inhibition of yeast strains with defined genetic alterations is measured as a screen for potential anti-cancer activity. Selected strains with alterations in DNA damage repair or cell cycle control were exposed to compounds and growth inhibition was measured relative to vehicle treated controls. The strain used in this assay is cln2 rad14

The mark [1] stands for this setting: at 5.0 µM (retest, dose inferred, filed as 0.5).
The mark [2] stands for this setting: at 50.0 µM (retest, dose inferred, filed as 5.0).

On to `COc1ccc(NNC(=O)c2ccccc2)cc1`, for which the growth inhibition is, setting by setting: under setting [1], 3%; under setting [2], 97% (active); (at 50.0 µM) 96.8% (active).
On to `C=CCOC(=O)C(O)C(CC)CCCCC` (configuration not stated), for which the growth inhibition is 10% under setting [1], 31% under setting [2] and 80.2% (active) (at 50.0 µM).
The corresponding values for `C/C(=N\OS(=O)(=O)O)SC1OC(CO)C(O)C(O)C1O` (configuration not stated) are -16%, 18% and -0.95%.
The corresponding values for `C/C=C/C(=O)NCC(C(C)C)/[N+]([O-])=N/O` (configuration not stated) are 80% (active), 82% (active) and 91.2% (active).
`NC(=O)c1c(Cl)nc2n1CCS2`: the growth inhibition is -2% under setting [1], -7% under setting [2] and 8.4% (at 50.0 µM).
In the case of `COC(=O)c1c[nH]c2ccc(Br)cc12`, the growth inhibition is, setting by setting: under setting [1], -9%; under setting [2], -20%; (at 50.0 µM) 44%.
Taken in the same sequence, the figures for `C(=P(c1ccccc1)(c1ccccc1)c1ccccc1)[P+](c1ccccc1)(c1ccccc1)c1ccccc1` were 98% (active), 99% (active) and 98.7% (active).
Taken in the same sequence, the figures for `CCCN1CN(C(C(=O)N[C@@H]2C(=O)N3C(C(=O)O)=C(C)CSC23)c2ccccc2)CSC1=S` (some centres not stated) were -37%, -14% and 44%.
The corresponding values for `CN(CN(C)N=Nc1ccc(Cl)cc1)CN(C)N=Nc1ccc(Cl)cc1` are -6%, -2% and 19.9%.
With `C=CCNC(=S)N/N=C(/c1ccccn1)C(C)C`, the growth inhibition is, setting by setting: under setting [1], -4%; under setting [2], 28%; (at 50.0 µM) 91.3% (active).
The corresponding values for `Oc1ccc2cc(Br)ccc2c1O` are -24%, 97% (active) and 97% (active).
Consider `Oc1cc2c(cc1C(c1ccc(F)cc1)N1CCCCC1)OCO2` (configuration not stated), for which the growth inhibition is -4% under setting [1], 39% under setting [2] and 54.9% (at 50.0 µM).
The corresponding values for `CSc1cccc(N2C(=O)C=CC2=O)c1` are 69%, 100% (active) and 91.5% (active).
The corresponding values for `O=C1NN(C2=NNC3(C(=O)N2)c2ccccc2-c2ccccc23)C(c2ccccc2)=N/C1=C/c1ccc(Cl)cc1` are -10%, 3% and -3.25%.
